D2 antagonist = D2 dopamine receptor (human) antagonism | 340,000 compounds, 2% hits | inhibition, % at 10 µM | HEK293 TREx D2 cells, calcium flux, dopamine EC80; in the data active = inhibition above about 30%; inactive = below that, where a call was filed; also: 0% is about no effect
Target sequence (P14416 whole entry, looked up): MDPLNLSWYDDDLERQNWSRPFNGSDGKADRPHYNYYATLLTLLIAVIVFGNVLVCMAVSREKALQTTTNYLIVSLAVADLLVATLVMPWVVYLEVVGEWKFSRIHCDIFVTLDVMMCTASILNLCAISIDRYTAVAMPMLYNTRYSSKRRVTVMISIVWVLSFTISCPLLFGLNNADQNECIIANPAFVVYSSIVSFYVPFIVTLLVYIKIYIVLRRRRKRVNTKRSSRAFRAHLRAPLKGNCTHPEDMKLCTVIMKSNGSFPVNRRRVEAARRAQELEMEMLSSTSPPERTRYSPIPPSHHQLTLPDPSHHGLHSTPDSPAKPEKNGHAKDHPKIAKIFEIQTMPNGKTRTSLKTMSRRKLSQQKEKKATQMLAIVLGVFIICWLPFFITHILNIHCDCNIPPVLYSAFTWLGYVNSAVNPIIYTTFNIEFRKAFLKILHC
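Tetracycline-induced HEK293 TREx cells expressing D2 receptor forced-coupled to calcium signalling, loaded with no-wash calcium dye. Compounds added and calcium flux read 180 s, then dopamine added at EC80 and read a further 180 s.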
D2 ag-1 = human D2 receptor agonism in beta-arrestin assay | DiscoveRx PathHunter D2 beta-arrestin, luminescence, 90 min; 100% = 57 uM dopamine signal | P14416 | AID 624465 | activation, % (test concentration not listed) | 360,000 compounds, 0.084% hits; in the data active = activation above about 40%; inconclusive = between about 15% and that limit
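DiscoveRx PathHunter D2 beta-arrestin cells (2,100/well) attached overnight, then compound-stimulated 90 min at 37 C in HBSS/10 mM HEPES/0.1% Tween-20 buffer; beta-galactosidase complementation read by luminescence after 1 h at ambient temperature. Dopamine 57 uM final (EC100) as control.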
D2 PAM-1 = human D2 receptor positive allosteric modulation. P14416. DiscoveRx D2 beta-arrestin cells, luminescence, 90 min; 100% = 57 uM dopamine signal. potentiation, % (test concentration not listed). 360,000 compounds, 0.23% hits; in the data active = potentiation above about 50%; inconclusive = mostly about 30% to 49%
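PathHunter beta-arrestin assay in DiscoveRx D2 cells. Compounds were added with an EC20 of dopamine (50 nM final) for 90 min at 37 deg C. Luminescence was read 1 h after detection reagent, with 57 uM dopamine as the EC100 control.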
D2 PAM-2 = D2 dopamine receptor (human) potentiation; 340,000 compounds, 0.34% hits; HEK293 T-REx D2, calcium flux, EC20 dopamine potentiation; AID 485347; potentiation, % at 10 µM; P14416;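 active = potentiation over 3 SD above the plate norm, cut at about 30% in these data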; also: 0% is about no effect
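Tetracycline-induced Hek293 Trex D2 cells, force-coupled to calcium, loaded with no-wash calcium dye. Compound added with 180 s kinetic read for agonism, then EC20 dopamine and a further 180 s read for potentiation.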
D2 ag-2 = D2 dopamine receptor (human) agonism; P14416; 340,000 compounds, 0.53% hits; HEK293 T-REx D2 cells, calcium flux agonist mode; activation, % at 2 µM;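 active = activation over 3 SD above normal in the single-dose calcium agonist read, cut at about 30% in these data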; also: 0% is about no effect
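Agonism scored from kinetic calcium signal (1 read/sec, 180 s) following compound pin transfer, after a 10 s baseline. Cells: HEK293 Trex line expressing inducible D2 receptor coupled to calcium, dye-loaded after overnight culture at 30 C.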
Numbers without * were called inactive; ? = inconclusive; . = no result shown. The list is not random: actives were taken first. Their share in the collection is about 2.4%.

SMILES	D2 antagonist	D2 ag-1	D2 PAM-1	D2 PAM-2	D2 ag-2
COc1cccc(-c2nc(CS(=O)(=O)CC(=O)NC3CC3)c(C)o2)c1	-7	-2	-6	-1	0
CCOc1ccc(NS(=O)(=O)c2cc(NC(=O)CCS(=O)(=O)c3ccc(C)cc3)ccc2OC)cc1	33*	0	-29	-17	0
COc1ccc(-n2nnnc2SCC(=O)c2cccc(OC)c2)cc1	14	-1	0	-5	1
O=C(CCCCCN1C(=O)c2ccccc2C1=O)Nc1ccccc1F	12	-4	-5	2	0
COc1ccc2[nH]c(C)c(CCNS(=O)(=O)c3cc(F)ccc3OC)c2c1	.	.	.	13	0
COC(=O)c1ccc2c(c1O)C(=O)c1ccccc1C2=O	10	14	107*	0	1
N/C(=N\OC(=O)c1ccc2ccccc2c1)c1cccc([N+](=O)[O-])c1	-5	?	108*	9	0
CN(Cc1ccccc1)C(=O)Cc1ccccc1	2	-1	0	17	1
CS(=O)(=O)N(CC(N)=O)c1cccc(Br)c1	-4	1	?	48*	1
CCOc1ccc(-n2c(=O)c3c4c(sc3n(CC(=O)Nc3cccc(C(F)(F)F)c3)c2=O)CCCCC4)cc1	.	.	.	7	.
O=C(NCCSc1c[nH]c2ccccc12)c1c(F)cccc1F	4	-2	1	5	0
CN(C)c1ccc(C(=O)N2CCCC(N3CCN(Cc4ccc5c(c4)OCO5)CC3)C2)cc1 (stereo not given)	32*	-5	-44	-23	1
COc1cc(C)cc2oc(=O)c(CC(=O)N3CCN(C(=O)C4COc5ccccc5O4)CC3)c(C)c12 (stereo not given)	37*	5	12	3	-1
CCN(c1ccccc1)S(=O)(=O)c1ccc(NC(=O)c2cc(=O)c3ccc(C)c(C)c3o2)cc1	.	.	.	6	-1
CCCC(c1nnnn1C(C)(C)CC)N(Cc1ccco1)Cc1cc2ccc(OC)cc2[nH]c1=O (stereo not given)	-4	-3	-13	36*	0
Cc1cccc(NC(=O)CN(C)C(=O)c2ccc3ccccc3n2)c1C	30*	-8	-17	5	-1
COc1cc(NC(=O)c2ccc3c(SCC(=O)O)c4c(nc3c2)CCC4)cc(OC)c1OC	36*	-2	-10	-11	-1
Cc1ccccc1-n1ncc2c([N+](=O)[O-])cc([N+](=O)[O-])cc21	-30	8	83*	12	0
Cc1ccn(CC(C)C(=O)O)n1 (stereo not given)	34*	-3	-4	-14	1
COCCCNS(=O)(=O)c1ccc(N2CCCCS2(=O)=O)cc1	.	.	.	.	2
N#Cc1ccccc1NC(=O)c1cc2c(=O)n3ccccc3nc2s1	.	.	.	1	1
COc1ccccc1C1CCN(c2ccc(CO)cc2[N+](=O)[O-])CC1	-11	1	-6	0	2
c1ccc(N2CCN(Cc3ccc4c(c3)OCO4)CC2)nc1	.	65*	91*	.	.
COc1ccc(Nc2nc3c(S(=O)(=O)c4ccccc4)nnn3c3ccsc23)cc1OC	.	.	.	-3	0
COc1ccc(CN2CCc3ccccc3C2)c(OC)c1	24	-2	-23	-22	-2
SMILES	D2 antagonist	D2 ag-1	D2 PAM-1	D2 PAM-2	D2 ag-2
CCc1ccc(C2C(C(=O)Nc3ccccc3OC)=C(C)Nc3nc(SCc4ccccc4)nn32)cc1 (stereo not given)	.	.	.	10	.
COc1ccccc1NC(=S)NNC(=O)c1nn(C)c(C)c1Cl	82*	-4	-16	-20	0
O=C1CCC(C(=O)OC(C(=O)Nc2cc(Cl)cc(Cl)c2)c2ccccc2)=NN1 (stereo not given)	33*	-2	5	0	0
COc1ccc(OC(C)C(=O)NCc2nc(-c3ccc(Cl)cc3)no2)cc1 (stereo not given)	.	.	.	-5	1
CCn1c(SCC(=O)Nc2ccc(C)cc2Br)nnc1-c1nonc1NC(C)=O	.	.	.	10	-2
CCOc1ccccc1NC(=O)N1CCN(C)c2ncccc21	.	.	.	-1	-1
O=c1oc(-c2ccccc2Cl)nc2ccsc12	31*	-10	-13	13	1
O=C(OCn1nnc2ccccc2c1=O)c1cc2ccccc2o1	69*	0	-5	8	1
Cn1c(C(=O)N2CCN(Cc3ccc4c(c3)OCO4)CC2)cc2sccc21	100*	-2	-19	-22	0
CC(=O)N1CCC2(CC1)OC(=O)C(C)=C2C(=O)Nc1cccc(Cl)c1C	.	.	.	3	1
COc1cc(NC(=O)COc2cccc(OC)c2)cc(OC)c1	-14	0	-1	-3	-2
COc1ccc2c(c1)c1c(c(=O)n(CCc3ccccc3)c(=O)n1Cc1ccccc1)n2C	.	.	.	-3	0
CCN(CC)c1ccc(/C=C2\C(=N)N3N=C(CC(=O)N4CCOCC4)SC3=NC2=O)cc1	8	-1	-2	-5	33*
CCOC(=O)c1cc(-c2ccc(C)cc2)n(CCCC(=O)Nc2cc(C)ccc2C)c1	.	.	.	-10	1
COc1ccc(Nc2nc(N)nc(CN3CCC(C)CC3)n2)cc1	-3	-3	-17	-6	0
CC(C)N(C(=O)COC(=O)[C@@H]1CC(O)CN1S(=O)(=O)c1ccc(C(C)(C)C)cc1)C(C)C (stereo not given in full)	38*	-2	-6	-7	2
CCOC(=O)c1c(C)[nH]c(C)c1S(=O)(=O)NCC1CCN(Cc2ccccc2F)CC1	-3	4	-20	-24	1
CCOc1ccccc1N(CC(=O)NCCSc1ccccc1)S(=O)(=O)c1ccccc1	.	.	.	6	1
COc1ccc(NC(=O)c2sc3nc4c(cc3c2N)CN(Cc2ccccc2)CC4)c(OC)c1	.	.	.	14	1
CC(=O)Nc1sc2c(c1-c1nc3ccccc3s1)CCN(C(C)C)C2	-7	-6	-18	-2	47*
COc1ccc(S(=O)(=O)NC2CCSc3ccccc32)cc1NC(C)=O (stereo not given)	-2	-1	-4	16	0
Cc1ccc(C2CC2/C(=N/O)c2ccc(F)cc2)cc1 (stereo not given)	34*	1	11	-7	0
COc1cc(OC)cc(C(=O)NCC2CCCN(Cc3ccc(SC)cc3)C2)c1 (stereo not given)	51*	-10	-29	-21	-1
COc1ccc(-n2ncc3c2CC(C)(C)CC3NC(=O)c2oc(C)cc2C)cc1 (stereo not given)	-11	-6	1	36*	0
Cc1ccc(C)c(N2CCN(CCCNC(=O)Cn3cc4c(n3)CCCCC4)CC2)c1	65*	2	-11	-21	2
